Screening results from PubChem BioAssay.
Sfp inh: qHTS Assay for Inhibitors of Bacillus subtilis Sfp phosphopantetheinyl transferase (PPTase); Biochemical Sfp PPTase activity, qHTS; Potency, µM, for inactives: largest response in the series, negative = inhibition, hits mostly inhibitors; 310,000 compounds, 3.5% hits; AID 1490, 2009;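 note: the enzyme is Sfp with the accession as filed and its product quenches rhodamine fluorescence; 0% = enzyme reaction without inhibitor and -100% = no enzyme wells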
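Compounds were incubated with enzyme (final 15 nM) for 15 min at room temperature before substrate addition started the reaction. Fluorescence at 525 nm excitation, 598 nm emission was recorded immediately and after 30 minutes.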
JMJD2A Tudor: qHTS Assay for Inhibitors of JMJD2A-Tudor Domain | Lysine-specific demethylase 4A (Homo sapiens), O75164 | AlphaScreen JMJD2A-Tudor / H3K4me3 peptide binding | Potency, µM (doses to about 114 µM), without a hit: at the top dose activity change, negative = inhibition, hits mostly inhibitors | 390,000 compounds, 4.4% hits | AID 504339, 2011; note: % is set by controls: 0 for no effect and ±100 for the full control effect; nearly all actives have a fitted effect of over 50% in size
BAZ2B inh: qHTS Assay for Inhibitors of BAZ2B; Bromodomain adjacent to zinc finger domain protein 2B (Homo sapiens), Q9UIF8; AlphaScreen BAZ2B-H3K14Ac peptide displacement; Potency, µM (titrated, usually from 114 µM), without a hit: at the top dose activity change, negative = inhibition, usual class: inhibitors; 360,000 compounds, 4.4% hits; AID 504333, 2011; note: % is set by controls: 0 for no effect and ±100 for the full control effect; nearly all actives have a fitted effect of over 60% in size
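Inhibition is scored as reduced AlphaScreen emission. The BAZ2B/b-H3(5-23)K14Ac complex (50 nM each) in PBS pH 7.4, 0.01% Tween-20 meets compound (up to 110 uM) for 30 min at RT before bead addition.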
HP1b chromo inh: HTS for Inhibitors of HP1-beta Chromodomain Interactions with Methylated Histone Tails | AlphaScreen HP1-beta / biotin-H3K9me3 peptide binding | Potency, µM (doses to about 114 µM), for inactives: top-dose activity change, negative = inhibition, actives largely listed as inhibitors | Chromobox protein homolog 1 (Homo sapiens), P83916 | 390,000 compounds, 0.56% hits | AID 540317, 2011; note: nearly all actives have a fitted effect of over 70% in size
Target sequence (P83916 whole entry, looked up): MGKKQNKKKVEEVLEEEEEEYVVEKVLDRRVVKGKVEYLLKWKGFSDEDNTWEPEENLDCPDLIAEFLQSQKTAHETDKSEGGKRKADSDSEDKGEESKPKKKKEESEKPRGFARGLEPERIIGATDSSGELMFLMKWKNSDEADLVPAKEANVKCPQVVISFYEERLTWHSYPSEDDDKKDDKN
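HP1-beta protein (50 nM final) preincubated 30 min at room temperature with biotinylated H3(1-18)K9me3 peptide (50 nM) in PBS pH 7.4, 0.01% Tween-20, then compound added for 30 min. AlphaScreen streptavidin donor/nickel chelate acceptor beads (10 ug/mL final), 30 min dark, luminescence read.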
G9a block: qHTS Assay for Inhibitors of Histone Lysine Methyltransferase G9a. 350,000 compounds, 8.8% hits. Potency, µM (highest dose often 102 µM), inactives show at the top dose activity, negative = inhibition, most hits filed as inhibitors. G9a H3K9 monomethylation, AlphaScreen, 2 h; note: % is set by controls: 0 for no effect and ±100 for the full control effect; nearly all actives have a fitted effect of over 75% in size
Target sequence (Q96KQ7 913-1193 limits assumed): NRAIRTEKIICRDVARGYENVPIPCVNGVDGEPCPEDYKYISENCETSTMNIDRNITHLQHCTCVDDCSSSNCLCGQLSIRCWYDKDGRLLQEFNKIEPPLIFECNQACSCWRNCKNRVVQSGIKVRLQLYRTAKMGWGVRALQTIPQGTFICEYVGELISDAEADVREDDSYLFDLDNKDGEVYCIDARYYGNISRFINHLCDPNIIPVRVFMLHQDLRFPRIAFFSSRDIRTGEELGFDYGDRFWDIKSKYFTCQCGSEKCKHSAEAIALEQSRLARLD
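Methyltransferase reactions run at room temperature for 2 h (20 nM enzyme, 500 nM biotin-H3K9 peptide, 20 uM SAM) after a 15 min compound preincubation; product detected by AlphaScreen beads and anti-H3K9me1 antibody.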
L3MBTL1 inh: qHTS Assay for the Inhibitors of L3MBTL1 | 230,000 compounds, 0.66% hits | AlphaScreen L3MBTL1–H3K9me1 peptide binding | Potency, µM (series often up to 57.1 µM), for inactives: top-dose activity, negative = inhibition, hits mostly inhibitors | Lethal(3)malignant brain tumor-like protein 1 (Homo sapiens), Q9Y468 | AID 485360, 2010; note: % is set by controls: 0 for no effect and ±100 for the full control effect; nearly all actives have a fitted effect of over 60% in size
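Displacement of a biotinylated histone H3(1-15) peptide monomethylated at Lys9 (75 nM) from L3MBTL1 (50 nM) was measured by AlphaScreen after a 30 min room-temperature compound incubation; cefsulodin titration served as intraplate control.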
Active calls of the source: *; u = inconclusive; x = no result given; [ ] = dose if it differs, or a comment. An excerpt weighted towards active compounds, which were near 12% of everything screened. Calls come from the whole dose curve; as a rule, active = well fitted curve in the direction sought with a large enough effect; inconclusive = small, poorly fitted or top-dose-only effect, or another doubt; inactive = no such curve, though single readings can be large; an effect the other way counts as inactive or inconclusive. Potency is the fitted concentration of half-maximal effect.

SMILES | Sfp inh | JMJD2A Tudor | BAZ2B inh | HP1b chromo inh | G9a block | L3MBTL1 inh
O=C(c1ccco1)N1CCC2(CC1)CCN(c1cccc(-c3ccccc3)c1)CC2 | -21% | x | x | x | -19%[12.7 µM] | x
CCN(CC(=O)NCc1ccc(Cl)cc1)C(=O)c1ccc(C#N)cc1 | -1% | -6% | -6% | 32% | 40µM* | x
CCn1c(C(=O)NCc2ccccc2)cc2sc(Cl)cc21 | x | -11% | 11% | 49% | 4%[59 µM] | x
COc1ccc(-c2nc3cccc(C)n3c2NCc2ccco2)cc1OC | -1% | u | 50µM* | -16% | 45µM* | -4%
Cc1ccc(C(C)C)c(OCC(=O)N2CCC(c3nc4ccccc4o3)CC2)c1 | x | 11% | -18% | 83% | 31%[59 µM] | x
O=C(COC(=O)CNC(=O)c1ccccc1)Nc1cc(C(F)(F)F)ccc1Cl | x | -14% | x | x | x | x
COCCN=c1scc(-c2ccco2)n1/N=C/c1ccc(O)c(O)c1O | -93% | 32µM* | 7.9µM* | 7.9µM* | 10µM* | 1.4µM*
O=c1[nH]c2ccc(N=Cc3c(O)ccc4cc(Br)ccc34)cc2[nH]1 | 3% | 45µM* | u | 0% | 1.6µM* | -14%
O=C(CCn1cnc2onc(-c3ccc(F)cc3)c2c1=O)N1CCN(c2ccccc2)CC1 | x | u | -5%[57.1 µM] | 9% | u | x
CSc1ccc(CCNC(=O)CSc2ccsc2[N+](=O)[O-])cc1 | 17% | -24%[57.1 µM] | -29% | 33% | 18% | -13%
CN1CCN(c2nc3ccccc3nc2C(C#N)S(=O)(=O)c2ccccc2)CC1 (centres undefined) | 3% | -8% | -17% | 43% | x | x
CC[n+]1ccc(C)c2cc(P(=O)(c3ccccc3)c3ccccc3)ccc21 | 3% | u | 45µM* | u | u | x
O=C1[O][Bi][O]c2ccccc21 | 9% | x | x | x | 3.2µM* | x
CCOC(=O)c1cc(S(=O)(=O)N2CCN(c3ccc(OC)cc3)CC2)[nH]n1 | x | -33% | -25% | 15%[57 µM] | u | x
O=C(NC(=S)N1CCCC1)c1cccc([N+](=O)[O-])c1 | 2% | -21% | -38% | 50% | 79µM* | x
O=C(COC(=O)c1cccnc1Cl)c1ccc(Cl)s1 | x | -5% | x | 29% | x | 5%
CCCC/C(O)=C1\C(=O)CCCC1=NCCc1c(C)[nH]c2ccc(OC)cc12 | 14% | u | u | -24% | 71µM* | x
CCOc1c(Cl)cc(C(=O)N(Cc2ccc(N(C)C)cc2)Cc2ccco2)cc1Cl | x | 13µM* | 13µM* | -24% | u | x
Cc1cc(O)cc(O)c1C(=O)Cc1cscn1 | -9% | -8% | -30% | 13% | -46% | -5%
Cc1cccc(CNS(=O)(=O)c2ccc3[nH]c(=O)ccc3c2)c1 | x | 0% | 0% | 32%[57 µM] | 0%[59 µM] | x
Cn1c(O)c(N=NC(=O)Cc2c[nH]c3ccccc23)c2ccccc21 | x | u | x | -11% | x | x
COc1ccc2oc(=O)c(-c3cn4c(n3)sc3cc(F)ccc34)cc2c1 | x | -15% | 0% | 28% | -2%[59 µM] | x
COc1cc(Br)c(C2CC(=O)Nc3cc(OC)c(OC)cc32)cc1OC (centres undefined) | -3% | -20% | -12% | 21% | -16% | -14%
COc1cc([N+](=O)[O-])cc(/C=C2/SC(=S)N(Cc3ccccc3)C2=O)c1O | 40µM* | 18µM* | 14µM* | u | 10µM* | x
Cc1ccc(S(=O)(=O)CC(=O)Nc2nc3c(C)cc(C)cc3s2)cc1 | x | -25% | -14% | 23% | -6%[59 µM] | x
SMILES | Sfp inh | JMJD2A Tudor | BAZ2B inh | HP1b chromo inh | G9a block | L3MBTL1 inh
c1ccc(-c2ccc(OCCOCCn3cncn3)cc2)cc1 | -19% | 32µM* | 50µM* | u | u | -4%[11.4 µM]
Cc1ccc(S(=O)(=O)c2cn(C)c3cc(N4CCCCCC4)c(F)cc3c2=O)cc1 | x | -4% | -6% | 34% | -1%[59 µM] | x
COc1ccc(-n2c(Cc3cccn3C)nnc2SCC(=O)Nc2cccc(F)c2)cc1 | -15% | u | u | 8% | u | -20%
CCN(Cc1ccccc1)C(=O)c1cc(-c2ccccc2)n[nH]1 | x | -20% | -10% | -3% | -8%[59 µM] | x
O=C(CCN1CCN(c2ccccn2)CC1)Nc1ccc(F)cc1 | 6% | 12% | 5% | 23% | 11% | 6%
CC(=O)NC1C(=O)N(CCN2CCOCC2)c2ccc(F)cc21 (centres undefined) | 71µM* | 22µM* | 10µM* | -2% | 32µM* | x
COC(=O)Nc1sc2c(c1C(N)=O)CCCCCC2 | -84% | u | -3% | -58% | 3.5µM* | -4%
CC(C)C[C@H](NC(=O)[C@H](CCCCN)NC(=O)CNC(=O)[C@H](CC(C)C)NC(=O)[C@@H](N)C(C)C)C(=O)N[C@@H](CO)C(=O)N[C@@H](CCC(N)=O)C(=O)N[C@@H](CCC(=O)O)C(=O)N[C@@H](CC(C)C)C(=O)N[C@@H](Cc1cnc[nH]1)C(=O)N[C@@H](CCCCN)C(=O)N[C@@H](CC(C)C)C(=O)N[C@@H](CCC(N)=O)C(=O)N[C@H](C(=O)N[C@@H](Cc1ccc(O)cc1)C(=O)N1CCC[C@H]1C(=O)N[C@@H](CCCNC(=N)N)C(=O)N[C@H](C(=O)N[C@@H](CC(N)=O)C(=O)N[C@H](C(=O)NCC(=O)N[C@@H](CO)C(=O)NCC(=O)N[C@H](C(=O)N1CCC[C@H]1C(N)=O)[C@@H](C)O)[C@@H](C)O)[C@@H](C)O)[C@@H](C)O | 1% | x | x | x | x | x
Cc1ccc(CNC(=O)CCCn2c(=O)c3ccccc3n(CC(=O)Nc3ccc(C)c(C)c3)c2=O)cc1 | x | -2% | -2% | 35% | -3%[59 µM] | x
O=C(CN1C(=O)c2ccccc2C1=O)c1ccccc1 | 4% | 12% | 12% | 27% | 19%[12.7 µM] | x
CC(C)c1ccc(NC(=O)CN2C(=O)COc3ccc(S(=O)(=O)N4CCCCC4)cc32)cc1 | x | -12% | -8% | 48% | -7%[59 µM] | x
COc1ccc(NC(=O)c2cc(-c3ccc(C)o3)nc3ccccc23)cc1OC | 22µM* | 56µM* | -31% | -14% | u | u
COC(=O)C1=C(CSc2nc3c(cc2C#N)CN(C)CC3)OC(N)=C(C#N)C1c1ccccc1F (centres undefined) | 22µM* | u | u | -19% | 14µM* | -23%
O=C(NCC1CCCO1)C(c1cccs1)N(Cc1ccccc1Cl)C(=O)c1ccc(-c2ccccc2)[nH]1 (centres undefined) | 1% | u | u | -28% | u | -12%
CCOc1ccc(-n2c(SCC(=O)Nc3ccc(F)cc3)nc3c([nH]c4ccccc43)c2=O)cc1 | x | -12% | 1% | 21%[57 µM] | 3%[59 µM] | x
COc1ccc(CNC(=O)CCCN2C(=O)COc3ccc(C)cc32)cc1 | x | -14% | 27% | 66% | 48%[59 µM] | x
COc1cc(NC(=S)N2CCN(C)CC2)c(OC)cc1Cl | 28µM* | 1% | -19% | 12% | 40µM* | -4%[11.4 µM]
COc1cc(/C=C2\C(=O)ON=C2c2ccccc2)cc(OC)c1OC | 50µM* | -22% | u | 21% | u | -4%
